# PfHsp40 rescue: rescue of yeast from PfHsp40 toxicity, primary screen, S. cerevisiae, ATP luminescence; growth rescue, % at 12.5 µM; 340,000 tested, 0.68% active; S. cerevisiae expressing PfHsp40, growth rescue; in the data active means growth rescue above about 28%, passing the limit was not always enough; inconclusive means no clear call, values can overlap the other calls;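 further: yeast W303a lacking pdr1 and pdr3 grown in galactose medium; growth measured after three days at 30 °C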
# PrPC TRFRET: inhibitors of human cell surface prion protein PrPC, primary screen, cell-based, TR-FRET; inhibition, % at 13.8 µM; Major prion protein (Homo sapiens), P04156; TR-FRET read-out; 370,000 tested, 0.43% active; in the data active means inhibition above about 24%; further: 0% = median of the test wells and 100% = reference compound wells
# DUSP3 inh: VHR1 phosphatase inhibitors, primary screen, biochemical, absorbance, uHTS | recombinant VHR phosphatase, pNPP absorbance | inhibition, % at 13.3 µM | 290,000 tested, 0.52% active; in the data active means inhibition above about 50%
# Target sequence (P51452 whole entry, looked up): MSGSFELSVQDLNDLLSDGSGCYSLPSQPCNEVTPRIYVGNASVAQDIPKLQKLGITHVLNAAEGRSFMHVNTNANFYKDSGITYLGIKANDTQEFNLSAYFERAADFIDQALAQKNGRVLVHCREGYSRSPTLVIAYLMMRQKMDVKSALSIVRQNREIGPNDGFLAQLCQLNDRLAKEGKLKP
# Sa RN4220 lethal: growth inhibition of S. aureus RN4220, primary screen, OD600; 330,000 tested, 0.33% active; AID 1259311, 2017; inhibition, % (no concentration beside the values); 16 h; in the data active means inhibition above about 85%;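 further: plate controls were untreated cells for no effect and reference antibiotic for full effect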
# ugtP null kill: growth inhibition of ugtP-null S. aureus, primary screen, RN4220 ugtP deletion, OD600. 330,000 tested, 0.54% active. growth inhibition, % (concentration not given with the values). 16 h; in the data active means growth inhibition above about 68%;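 further: plate controls were untreated wells for no effect and antibiotic for full effect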
# The depositor's hits bear a star; ? = inconclusive; / = no result shown. A selection: hits, their analogues and other compounds. The true share with any hit is near 1.8%.
SMILES,PfHsp40 rescue,PrPC TRFRET,DUSP3 inh,Sa RN4220 lethal,ugtP null kill
O=C1CCCN1c1ccc(S(=O)(=O)NCCOc2ccccc2)cc1,-1,2,42,0,18
COc1cccc2c1C(=O)c1c(O)c3c(c(O)c1C2=O)CC(O)(C(=O)CO)CC3OC1CC(N(C)C)C(O)C(C)O1 (centres undefined),100*,-17,/,/,/
COc1cccc2c1C(=O)c1c(O)c3c(c(O)c1C2=O)C[C@@](O)(C(=O)CO)C[C@@H]3O[C@H]1C[C@H](N)[C@@H](O)[C@H](C)O1,11,/,/,/,/
COc1ccc(-n2ccc(=O)c(C(=O)Nc3ccc(S(=O)(=O)Nc4nccs4)cc3)n2)cc1,-2,-1,58*,-1,-2
COc1ccc(N/N=C(\C#N)C(=N)SCc2ccccc2)cc1,209*,4,16,/,/
COc1ccc(C(=O)NN=Cc2ccc(N3CCOCC3)o2)cc1OC,/,/,/,1,1
COc1ccccc1C1=CC(=O)CC(c2ccc(Cl)cc2)C1 (centres undefined),/,/,/,-1,1
COC(=O)CN1C(=O)C2C(C3CC3)N3C(=O)CN(Cc4ccccn4)C(=O)[C@@]3(Cc3ccccc3)C2C1=O (some centres undefined),/,/,/,6,3
O=C(COC(=O)c1ccc([N+](=O)[O-])o1)NCc1ccccc1,2,-30,/,2,6
COc1ccccc1-c1cc(C(=O)NN=Cc2cccs2)c2ccccc2n1,/,/,/,-5,2
COc1ccccc1C(=O)c1nc2ccccc2n1C,-2,3,58*,3,10
COc1ccccc1C=CC1=NC(=CC=Cc2ccccc2)C(=O)O1,/,/,/,13,4
CCC(=O)c1c(CC)c2n3c1CCC3CCC2 (centres undefined),/,/,/,8,6
CCOC(=O)c1ccc(NC(=O)c2nc[nH]c2C(=O)NC(C)c2ccccc2)cc1 (centres undefined),/,/,/,-7,1
Cc1cc(=O)[nH]c(CN2CCC(c3ccccc3)CC2)n1,0,8,48,-2,1
CC(=NNC(=O)C1CC1)c1ccc(C)cc1C,/,/,/,-1,7
COc1c(N2CCN(C(=S)Nc3ccc(F)cc3)C(C)C2)c(F)cc2c(=O)c(C(=O)O)cn(C3CC3)c12 (centres undefined),-1,-3,23,100*,99*
Cc1ccc2c(Cl)cc(Cl)c(O)c2n1,-1,0,/,99*,99*
Cc1[nH]n(-c2ccccc2)c(=O)c1N=Nc1c(Cl)cccc1Cl,-2,/,59*,6,6
Cc1cc(O)c(CN(C)C)c2c1C(=O)/C(=C/c1ccco1)O2,1,-4,-25,0,-4
CC1(C(=O)N(CC(=O)NC2CCCC2)Cc2ccc(Cl)cc2)CC(=O)N=C2C=CC=CN21 (centres undefined),0,1,52*,4,6
O=C(CSc1ncnc2ccccc12)Nc1cc(S(=O)(=O)N2CCCCC2)ccc1Cl,0,20,5,5,-25
CC(C)CCNC(=S)Nc1ccc([N+](=O)[O-])cc1,128*,-2,13,25,-1
COc1ccc(-[n+]2c(C)cc(/C=C3\Sc4ccccc4N3C)cc2C)cc1,?,17,4,100*,100*
CC(=NNc1cc(-c2ccccc2)nc(-c2ccccc2)n1)c1ccc(O)c(C)c1,/,/,/,98*,99*
COc1ccc(C(=O)NC(=S)NNC(=O)c2ccccc2C)cc1,105*,-3,/,38,12
O=S(=O)(c1ccccc1)[C@@]1(c2ccc(Br)cc2)CC2ON=C(c3cccc(Br)c3)C2C1 (some centres undefined),/,/,/,-8,-17
CC1CN(C(C)CO)C(=O)c2cccc(NS(=O)(=O)c3cn(C)cn3)c2OC1CN(C)C(=O)NC1CCCCC1 (centres undefined),/,/,/,3,-2
O=C1/C(=C/c2ccccc2)SC(=S)N1CCCC(=O)N1CCCCC1CCO (centres undefined),-1,4,51*,3,-4
CCOC(=O)C1CCCCN1C(=O)C(=Cc1ccc(OC)cc1)c1ccc(OC)c(OC)c1 (centres undefined),/,/,/,4,4

# Source: PubChem BioAssay (several laboratories)
